Data on one compound can be found in PubChem BioAssay AID623888 (Vanderbilt Specialized Chemistry Center, 2012).

The target in this test is Metabotropic glutamate receptor 3 (Rattus norvegicus) (UniProt P31422). Nature of the test: PubChem AID 623888. To be noted: HEK/GIRK rat mGlu3, thallium flux fluorescence, Schild, at 3 µM; % glutamate max: glutamate max response with compound, stronger effect = lower value; glutamate EC50 fold shift: stronger effect = higher value.
Metabotropic glutamate receptor 3 (Rattus norvegicus), sequence (P31422 whole entry, looked up): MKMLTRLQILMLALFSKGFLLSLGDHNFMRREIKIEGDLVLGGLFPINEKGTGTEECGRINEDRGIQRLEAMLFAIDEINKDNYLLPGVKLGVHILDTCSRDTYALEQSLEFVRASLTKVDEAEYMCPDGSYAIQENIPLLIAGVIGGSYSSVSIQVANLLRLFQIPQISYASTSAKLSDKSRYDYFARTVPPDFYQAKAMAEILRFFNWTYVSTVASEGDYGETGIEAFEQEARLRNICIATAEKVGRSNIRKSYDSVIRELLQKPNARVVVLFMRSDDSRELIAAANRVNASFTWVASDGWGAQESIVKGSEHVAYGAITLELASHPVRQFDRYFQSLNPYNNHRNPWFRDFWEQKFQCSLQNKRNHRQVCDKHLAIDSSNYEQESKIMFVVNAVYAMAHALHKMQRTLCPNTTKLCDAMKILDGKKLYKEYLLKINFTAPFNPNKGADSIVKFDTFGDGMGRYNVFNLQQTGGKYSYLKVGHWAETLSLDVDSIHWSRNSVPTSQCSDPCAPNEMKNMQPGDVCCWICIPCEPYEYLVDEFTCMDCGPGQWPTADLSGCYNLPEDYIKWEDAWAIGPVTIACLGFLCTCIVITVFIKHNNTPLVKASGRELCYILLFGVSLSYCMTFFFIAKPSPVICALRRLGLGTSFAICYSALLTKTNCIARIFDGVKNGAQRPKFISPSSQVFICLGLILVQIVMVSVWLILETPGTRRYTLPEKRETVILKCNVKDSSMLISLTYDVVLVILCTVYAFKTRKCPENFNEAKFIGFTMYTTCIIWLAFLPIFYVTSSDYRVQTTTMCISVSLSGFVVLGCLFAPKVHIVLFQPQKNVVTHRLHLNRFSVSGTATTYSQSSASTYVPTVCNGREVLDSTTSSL

As for `COc1ccc(C#Cc2ccc(C(=O)N3CCC[C@@H](CO)C3)cc2)cc1`, the % glutamate max was found to be 88.9% and the glutamate EC50 fold shift was determined as 1.48.
